Bioassay records: PubChem, National Center for Advancing Translational Sciences (NCATS)
Compounds with a hit are over-represented: about 12% of the library has one in this group of screens.
Sm TGR inh – qHTS Assay for the Inhibitors of Schistosoma Mansoni Peroxiredoxins. AID 485364, 2010. purified TGR, DTNB reduction, TNB absorbance 405 nm. 360,000 tested, 3% active. Schistosoma mansoni thioredoxin glutathione reductase (TGR), Q962Y6. Potency, µM (doses to about 114 µM), for the others: at the highest dose activity change, negative = inhibition, hits mostly inhibitors; further: on the % scale 0 is the no-effect control and ±100 the full control effect; nearly all actives have a fitted effect of over 60% in size
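TGR 20 nM + NADPH 100 uM (dispensed conc.), cpd preinc 15 min RT; start with NADPH (500 uM addition) then DTNB (15 mM addition). Kinetic TNB absorbance, 405 nm filter. Four-parameter Hill fit across titration.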
Pf growth 48h – Primary qHTS for delayed death inhibitors of the malarial parasite plastid, 48 hour incubation | P. falciparum luciferase growth in erythrocytes, 48 h | Potency, µM (top dose mostly 28.7 µM), for the others: top-dose activity change, negative = inhibition, hits mostly inhibitors | 310,000 tested, 5.9% active; further: on the % scale 0 is the no-effect control and ±100 the full control effect
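Cell-based growth assay: transgenic P. falciparum expressing firefly luciferase, cultured in red cells within RPMI 1640 containing 0.5% w/v Albumax, 24 mM bicarbonate and gentamycin. A drop in luciferase activity indicates inhibition.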
Pf growth 96h – Primary qHTS for delayed death inhibitors of the malarial parasite plastid, 96 hour incubation | P. falciparum luciferase reporter growth, 96 h | 320,000 tested, 6.9% active | Potency, µM (top dose mostly 28.7 µM), for inactives: top-dose activity change, negative = inhibition, usual class: inhibitors | AID 504834, 2011; further: on the % scale 0 is the no-effect control and ±100 the full control effect
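Two parasite generations (96 h, 37 C, 5% CO2) of compound exposure in infected erythrocytes (0.05% parasitemia, 2% hematocrit). Luciferase-reporter P. falciparum; decreased luminescence indicates inhibited growth, aimed at apicoplast-acting delayed death.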
SARS PLpro yeast – qHTS of Yeast-based Assay for SARS-CoV PLP. S. cerevisiae expressing SARS-CoV PLpro, growth rescue. Potency, µM (highest dose often 32.9 µM), for inactives: at the top dose activity, positive = growth rescue, most hits filed as activators. 330,000 tested, 0.19% active. AID 485353, 2010; calls by dose curve; further: 0% is about no effect; nearly all actives have a fitted effect of over 55% in size
* hit, by the source's call; [ ] = another dose, or the depositor's remark. Unless noted, the call rests on the fitted dose curve; in most records, active means well fitted curve in the direction sought with a large enough effect; inconclusive means small, poorly fitted or top-dose-only effect, or another doubt; inactive means no such curve, though single readings can be large; an effect the other way counts as inactive or inconclusive. Potency means the concentration at half of the fitted maximal effect.

C=CCNC(=S)N1CCC(Cc2ccccc2)CC1 was read as Sm TGR inh -1.6%, Pf growth 48h inconclusive, Pf growth 96h 11.7µM* and SARS PLpro yeast 0.3%.
For O=C(CN(Cc1ccccc1)S(=O)(=O)c1ccc(F)cc1)NCc1ccccn1 the results were Sm TGR inh -5.0%, Pf growth 48h inconclusive, Pf growth 96h inconclusive and SARS PLpro yeast 0.3%.
For CCNC(=S)NNC(=O)c1cc(-c2cccnc2)nc2ccccc12 the results were Sm TGR inh 1.9%, Pf growth 48h 4.1%, Pf growth 96h 21.4% and SARS PLpro yeast 10.2%.
`CC(=O)c1ccc(N2CCN(c3ccc(C(F)(F)F)cn3)CC2)cc1` gave Sm TGR inh 4.8%, Pf growth 48h -10.8% and SARS PLpro yeast -22.0%.
`Cc1nnc2sc(SCC(=O)Nc3ccc(Cl)cc3)nn2c1=O` gave Sm TGR inh -2.8%, Pf growth 48h inconclusive, Pf growth 96h inconclusive and SARS PLpro yeast 1.7%.
Screening COc1ccc(/C=C2/SC(=O)N(CCC(=O)Nc3ccccc3C(=O)O)C2=S)cc1 returned Sm TGR inh 8.7%, Pf growth 48h -25.4%, Pf growth 96h 30.8% and SARS PLpro yeast 1.2%.
`CCCCCc1nn2cc(-c3ccccc3)nc2s1` gave Sm TGR inh -5.9%.
Cc1cc(C)c(NC(=O)CSc2nccn2C)c(C)c1 was read as Sm TGR inh 6.1%, Pf growth 48h 15.3%, Pf growth 96h 0.0738µM* and SARS PLpro yeast 9.6%.
For O=C(NC1CCCCCC1)c1ccc(CS(=O)Cc2ccccc2Cl)o1 (stereo not drawn) the results were Sm TGR inh 31.6µM*, Pf growth 48h inconclusive, Pf growth 96h -18.7% and SARS PLpro yeast -1.5%.
For Cc1ccccc1NC(=S)NC(NC(=O)c1ccco1)C(Cl)(Cl)Cl (stereo not drawn) the results were Sm TGR inh inconclusive, Pf growth 48h inconclusive, Pf growth 96h 9.28µM* and SARS PLpro yeast -10.5%.
Screening CCOC(=O)C1CCCN(C(=O)c2cccc(S(=O)(=O)N(Cc3ccccc3)c3ccccc3OC)c2)C1 (stereo not drawn) returned Sm TGR inh 5.3%, Pf growth 48h 10.4µM*, Pf growth 96h inconclusive and SARS PLpro yeast -0.7%.
For Fc1ccc(C2Nc3cccc4cccc(c34)N2)cc1 the results were Sm TGR inh 17.8µM*, Pf growth 48h inconclusive, Pf growth 96h -1.2% and SARS PLpro yeast 2.4%.
Screening CC(O)Cc1cn([C@@H](CCCCNC(=O)OC(C)(C)C)C(=O)N2CCN(C(=O)OC(C)(C)C)CC2)nn1 (stereo partly drawn) returned Sm TGR inh -7.3%, Pf growth 48h 1.2%, Pf growth 96h 5.3% and SARS PLpro yeast 0.1%.
`CCC(=O)n1nc(-c2ccco2)nc1SCc1ccccc1` gave Sm TGR inh 8.91µM*, Pf growth 48h 33.7%, Pf growth 96h 1.2%[5.75 µM] and SARS PLpro yeast -10.8%.
Screening CCOc1ccccc1CNC(=O)C1=C(C)C(=O)OC12CCN(C(C)=O)CC2 returned Sm TGR inh 4.6%.
O=C(CCC1CCCCC1)NCCN1CCOCC1 was read as Sm TGR inh -2.4%, Pf growth 48h -10.1%, Pf growth 96h 37.3% and SARS PLpro yeast 7.1%.
CCc1ccc(NCc2cc3ccc(OC)cc3n(CC(=O)Nc3c(C)cc(C)cc3C)c2=O)cc1 was read as Sm TGR inh -0.3%.
`O=C(Cn1c(=O)oc2cc(S(=O)(=O)N3CCCC3)ccc21)Nc1ccc(F)cc1F` gave Sm TGR inh 5.3%.
O=C(COc1coc(CN2CCN(c3ccccc3)CC2)cc1=O)NC1CCCC1 was read as Sm TGR inh -0.5%, Pf growth 48h inconclusive, Pf growth 96h inconclusive and SARS PLpro yeast 5.0%.
For O=C1C(Cl)=C(Nc2ccc3cn[nH]c3c2)C(=O)c2ccccc21 the results were Sm TGR inh 0.316µM*, Pf growth 48h 11.7µM*, Pf growth 96h 8.28µM* and SARS PLpro yeast -4.6%.
For CC1CCCC(C)N1C(=O)CSc1nc(N)cc(N)n1 (stereo not drawn) the results were Sm TGR inh 1.2%, Pf growth 48h 23.8%, Pf growth 96h 22.0% and SARS PLpro yeast 0.1%.
Screening Cc1ccc(NC(=O)CSc2nc3nn(-c4ccccc4)c(=O)c-3c3n2CCCCC3)cc1F returned SARS PLpro yeast -6.3%.
